According to PubChem BioAssay (NCATS):
Inconclusive results are not listed. Active and inactive are the calls of the source. Unless noted, calls follow the shape of the dose curve; as a rule, active = well fitted curve in the direction sought with a large enough effect; inconclusive = small, poorly fitted or top-dose-only effect, or another doubt; inactive = no such curve, though single readings can be large; an effect the other way counts as inactive or inconclusive.

Key:
[1] = qHTS assay for measurement of the activity of small molecule inhibitors on Zika virus induced Caspase-3 activity in human astrocytoma cells (AID 1224859)
Procedure, shortened: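 Caspase activation in ZIKV-infected SNB-19 cells (2 FFU/cell, 6 h) measured by Caspase-Glo 3/7 luminescence after 30 min RT; compound pre-incubated 1 h; normalised to uninfected and infected controls.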

[2] = Natriuretic polypeptide receptor (hNpr1) antagonism - Pilot counterscreen GloSensor control cell line (AID 1347045; calls by dose curve; also: series mostly up to about 38 µM)
Procedure, shortened: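 Control counterscreen: luciferase cGMP-biosensor HEK293 cells (no Npr1) received compound for 30 min at room temperature after GloSensor substrate loading. Luminescence was measured before and 20 min after soluble guanylyl cyclase activation by 50 uM nitroprusside.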

[3] = biological target: Atrial natriuretic peptide receptor 1 (Homo sapiens) (UniProt P16066); experiment: Natriuretic polypeptide receptor (hNpr1) antagonism - Pilot screen (AID 1347049; calls by dose curve;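 also: HEK293 cells with hNpr1 and GloSensor cGMP luciferase stimulated by 0.1 nM hNppA; agonist-evoked cGMP luminescence read 20 min after hNppA addition; series mostly up to about 58 µM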)
Sequence of Atrial natriuretic peptide receptor 1 (Homo sapiens) (P16066 whole entry, looked up): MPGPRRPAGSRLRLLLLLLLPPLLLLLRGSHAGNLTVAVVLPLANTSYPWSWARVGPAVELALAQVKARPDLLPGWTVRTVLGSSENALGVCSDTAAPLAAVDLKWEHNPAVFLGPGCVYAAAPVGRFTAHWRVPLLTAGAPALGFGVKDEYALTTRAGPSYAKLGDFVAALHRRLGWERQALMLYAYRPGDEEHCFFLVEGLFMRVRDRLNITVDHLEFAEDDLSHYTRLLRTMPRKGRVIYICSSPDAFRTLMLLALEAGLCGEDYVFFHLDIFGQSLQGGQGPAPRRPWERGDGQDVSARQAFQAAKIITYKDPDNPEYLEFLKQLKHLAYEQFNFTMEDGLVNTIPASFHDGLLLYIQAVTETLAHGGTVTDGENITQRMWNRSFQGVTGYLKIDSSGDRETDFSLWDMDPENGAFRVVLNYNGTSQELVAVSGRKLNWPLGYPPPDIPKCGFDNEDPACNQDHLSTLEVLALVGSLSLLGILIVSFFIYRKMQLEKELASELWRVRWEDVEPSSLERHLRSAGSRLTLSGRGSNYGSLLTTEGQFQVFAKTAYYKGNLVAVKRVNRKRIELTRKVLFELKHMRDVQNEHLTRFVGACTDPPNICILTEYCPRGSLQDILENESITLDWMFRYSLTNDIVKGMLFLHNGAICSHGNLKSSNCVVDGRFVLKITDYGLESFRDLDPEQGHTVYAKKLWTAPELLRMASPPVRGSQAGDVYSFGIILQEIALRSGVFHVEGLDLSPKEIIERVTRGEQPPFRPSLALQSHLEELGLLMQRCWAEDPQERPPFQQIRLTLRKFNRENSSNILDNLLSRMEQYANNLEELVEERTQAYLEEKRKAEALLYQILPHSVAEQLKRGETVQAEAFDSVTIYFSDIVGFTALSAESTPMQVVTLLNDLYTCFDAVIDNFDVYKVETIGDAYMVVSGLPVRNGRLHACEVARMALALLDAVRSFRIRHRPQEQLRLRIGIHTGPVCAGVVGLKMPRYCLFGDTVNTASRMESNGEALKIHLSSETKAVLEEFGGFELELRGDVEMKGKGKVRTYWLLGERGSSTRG
Procedure, shortened: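 Cells expressing receptor plus cGMP biosensor are seeded and incubated overnight at 37C, then loaded with GloSensor reagent (2% final) at room temperature for 2 h. Library compounds go on for 30 min. A pre-read precedes agonist (hNppA, 0.1 nM final) and a 20-min readout.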

[4] = biological target: Atrial natriuretic peptide receptor 2 (Homo sapiens) (UniProt P20594); experiment: Natriuretic polypeptide receptor (hNpr2) antagonism - Pilot subtype selectivity assay (AID 1347050; calls by dose curve)
Sequence of Atrial natriuretic peptide receptor 2 (Homo sapiens) (P20594 whole entry, looked up): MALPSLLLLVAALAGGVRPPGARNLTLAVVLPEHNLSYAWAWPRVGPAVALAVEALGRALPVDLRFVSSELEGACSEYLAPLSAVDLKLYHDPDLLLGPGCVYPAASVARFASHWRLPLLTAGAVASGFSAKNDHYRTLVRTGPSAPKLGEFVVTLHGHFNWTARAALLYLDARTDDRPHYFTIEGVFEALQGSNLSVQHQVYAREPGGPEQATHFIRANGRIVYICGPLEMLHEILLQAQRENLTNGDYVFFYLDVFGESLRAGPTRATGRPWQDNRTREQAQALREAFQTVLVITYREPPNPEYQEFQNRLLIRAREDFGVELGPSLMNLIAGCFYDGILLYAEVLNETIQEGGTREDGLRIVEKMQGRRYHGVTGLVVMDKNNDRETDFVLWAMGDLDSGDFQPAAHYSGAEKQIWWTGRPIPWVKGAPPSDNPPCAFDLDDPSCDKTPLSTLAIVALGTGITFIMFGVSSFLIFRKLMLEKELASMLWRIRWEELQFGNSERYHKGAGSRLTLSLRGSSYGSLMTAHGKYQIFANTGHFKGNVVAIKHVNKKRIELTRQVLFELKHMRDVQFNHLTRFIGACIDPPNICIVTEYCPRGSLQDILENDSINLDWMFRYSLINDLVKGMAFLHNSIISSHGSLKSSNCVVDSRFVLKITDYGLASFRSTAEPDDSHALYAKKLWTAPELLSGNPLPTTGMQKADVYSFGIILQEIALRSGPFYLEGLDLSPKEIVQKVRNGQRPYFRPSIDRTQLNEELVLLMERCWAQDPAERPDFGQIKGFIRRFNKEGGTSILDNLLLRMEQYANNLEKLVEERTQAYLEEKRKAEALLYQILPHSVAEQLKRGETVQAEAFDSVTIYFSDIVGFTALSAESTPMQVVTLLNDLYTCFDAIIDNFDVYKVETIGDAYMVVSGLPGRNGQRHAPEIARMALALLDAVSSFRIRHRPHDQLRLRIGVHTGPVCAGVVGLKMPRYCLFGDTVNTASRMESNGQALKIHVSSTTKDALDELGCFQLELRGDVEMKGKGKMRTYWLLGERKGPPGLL
Procedure, shortened: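 Read-out: GloSensor luminescence (CCD imager), baseline vs post-stimulation. HEK293 cells expressing hNpr2; compounds pre-incubated 30-50 min at ambient temperature; hNppC 1 nM final, 20 min.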

[5] = NS1 protein of Zika virus - qHTS assay to identify small molecule inhibitors in human HEK 293 cells (AID 1347053); also: series mostly up to about 46 µM; nearly all actives have a fitted effect of over 55% in size
Procedure, shortened: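 TR-FRET signal from two anti-ZIKV NS1 antibodies quantified NS1 in HEK 293 cells 24 h after MR766 infection at MOI = 0.5; compounds were added 1 h before virus. Uninfected cells and infected cells defined the NS1 normalization range.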

[6] = biological target: T1, Tyrosine-protein phosphatase non-receptor type substrate 1 (Homo sapiens) + Leukocyte surface antigen CD47 (Homo sapiens) (UniProt P78324+Q08722); experiment: CD47-SIRPalpha protein protein interaction - LANCE assay qHTS validation (AID 1347057; active = well fitted curve in the direction sought with a large enough effect in the signal ratio, with a control signal flat, not every such curve was filed as active; the % refers to the signal ratio; also: series mostly up to about 38 µM)
T1 sequence (P78324 whole entry, looked up, the tested form may be a part): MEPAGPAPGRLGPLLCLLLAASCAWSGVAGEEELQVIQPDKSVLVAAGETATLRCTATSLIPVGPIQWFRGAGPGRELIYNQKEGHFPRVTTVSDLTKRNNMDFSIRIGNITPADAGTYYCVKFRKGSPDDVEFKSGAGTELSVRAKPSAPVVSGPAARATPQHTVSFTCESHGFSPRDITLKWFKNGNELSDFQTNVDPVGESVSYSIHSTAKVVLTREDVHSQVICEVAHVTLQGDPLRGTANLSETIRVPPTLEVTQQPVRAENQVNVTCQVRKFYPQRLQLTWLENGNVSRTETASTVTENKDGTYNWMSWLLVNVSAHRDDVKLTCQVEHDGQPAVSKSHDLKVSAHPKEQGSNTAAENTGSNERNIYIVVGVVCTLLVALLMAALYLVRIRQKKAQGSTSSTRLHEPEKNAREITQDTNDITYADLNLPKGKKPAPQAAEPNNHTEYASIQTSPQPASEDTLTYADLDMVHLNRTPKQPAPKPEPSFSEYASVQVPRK
T1 sequence (Q08722 whole entry, looked up, the tested form may be a part): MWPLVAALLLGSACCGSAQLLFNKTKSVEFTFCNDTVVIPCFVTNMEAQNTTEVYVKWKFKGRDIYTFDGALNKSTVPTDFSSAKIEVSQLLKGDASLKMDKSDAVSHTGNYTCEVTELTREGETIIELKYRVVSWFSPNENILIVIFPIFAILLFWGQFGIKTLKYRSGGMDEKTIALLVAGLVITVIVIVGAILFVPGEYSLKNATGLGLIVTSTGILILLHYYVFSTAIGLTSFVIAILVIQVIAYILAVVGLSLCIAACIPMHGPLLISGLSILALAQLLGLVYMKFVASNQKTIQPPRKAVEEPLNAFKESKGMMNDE
Procedure, shortened: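 Inhibition of soluble CD47/SIRPalpha ectodomain association by titrated compounds, measured as 665/615 nm time-resolved FRET ratio after sequential 30 min room-temperature incubations.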

[7] = biological target: T1, Tyrosine-protein phosphatase non-receptor type substrate 1 (Homo sapiens) + Leukocyte surface antigen CD47 (Homo sapiens); experiment: CD47-SIRPalpha protein protein interaction - HTRF assay qHTS validation (AID 1347058; active = well fitted curve in the direction sought with a large enough effect in the signal ratio, not every such curve was filed as active; the % refers to the signal ratio; also: series mostly up to about 38 µM)
Procedure, shortened: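 Soluble extracellular domains (6His-CD47, Avi-tag-biotinylated SIRPalpha) in PBS pH 7.4 with 0.05% IGEPAL CA-630. Compounds were preincubated 30 min at RT with CD47 and anti-His-Eu, then SIRPalpha and SAV-XL665 were added. TR-FRET 665/615 ratio.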

[8] = biological target: T1, Tyrosine-protein phosphatase non-receptor type substrate 1 (Homo sapiens) + Leukocyte surface antigen CD47 (Homo sapiens); experiment: CD47-SIRPalpha protein protein interaction - Alpha assay qHTS validation (AID 1347059);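 also: bead proximity luminescence from CD47 binding SIRPalpha after compound preincubation with SIRPalpha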
Procedure, shortened: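 In PBS (pH 7.4) with 0.05% IGEPAL CA-630, compound is preincubated with biotin-Avi-SIRPalpha ectodomain before His-CD47 ectodomain and affinity beads are added. Light-protected room-temperature incubations; AlphaScreen readout.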

[9] = biological target: Parathyroid hormone/parathyroid hormone-related peptide receptor (Homo sapiens) (UniProt Q03431); experiment: qHTS for PTHR1 Agonists: Optimization Screen against the NCGC LOPAC library (AID 1347079);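 also: GloSensor cAMP luminescence in HEK-293 GP2 cells expressing human PTHR1 with IBMX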
Sequence of Parathyroid hormone/parathyroid hormone-related peptide receptor (Homo sapiens) (Q03431 whole entry, looked up): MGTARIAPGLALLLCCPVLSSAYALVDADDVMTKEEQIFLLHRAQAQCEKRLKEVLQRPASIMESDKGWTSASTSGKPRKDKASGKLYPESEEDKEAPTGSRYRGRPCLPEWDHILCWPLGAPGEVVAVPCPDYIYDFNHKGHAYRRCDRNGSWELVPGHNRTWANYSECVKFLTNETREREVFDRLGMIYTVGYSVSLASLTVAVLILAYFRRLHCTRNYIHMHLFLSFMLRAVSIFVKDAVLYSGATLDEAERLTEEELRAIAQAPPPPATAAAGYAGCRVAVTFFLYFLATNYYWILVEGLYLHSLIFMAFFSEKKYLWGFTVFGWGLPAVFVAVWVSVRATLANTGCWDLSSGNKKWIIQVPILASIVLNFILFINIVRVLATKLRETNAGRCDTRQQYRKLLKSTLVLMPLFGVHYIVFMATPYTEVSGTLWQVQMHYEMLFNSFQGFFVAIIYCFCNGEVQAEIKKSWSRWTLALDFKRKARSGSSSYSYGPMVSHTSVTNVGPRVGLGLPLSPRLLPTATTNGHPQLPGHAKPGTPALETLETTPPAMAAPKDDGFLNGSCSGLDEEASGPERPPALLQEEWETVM
Procedure, shortened: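 HEK-293 GP2 cells, PTHR1 + GloSensor cAMP; 3000 cells/well, o/n. Luciferin + IBMX 0.5mM each (stock), 1 hr 37C. Cpd titration, 1 hr 37C. Lum after 15 min RT. Ctrl M-PTH(1-15) top 10uM.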

Measured: Potency

N#C/C(=C\c1c[nH]c2ccccc12)C(=O)c1ccc(O)c(O)c1
inactive: [1] | [2] | [3] | [4]

Nc1nc(Cl)nc2c1ncn2[C@@H]1O[C@H](CO)[C@@H](O)[C@H]1O
inactive: all assays above

CN1C2CCC1CC(OC(=O)C(O)c1ccccc1)C2 (stereo not drawn)
inactive: all assays above

OC[C@H]1O[C@@H](n2cnc3c(NC4CCCC4)ncnc32)[C@H](O)[C@@H]1O
inactive: all assays above

NCC1OC(O[C@H]2[C@H](O)[C@@H](OC3C(O)C(N)CC(N)C3OC3OC(CO)C(O)C(O)C3N)O[C@@H]2CO)C(N)C(O)C1O (stereo partly drawn)
inactive: all assays above

CN(C)C(N)=NCCC[C@H](N)C(=O)O
not listed: [9]
inactive: all other assays above
